KDM5B inhibitor: blocks human KDM5B histone demethylase activity | Q9UGL1 | KDM5B demethylase, FDH-coupled NADH fluorescence (FDH is formaldehyde dehydrogenase) | Potency, µM (highest dose often 57.7 µM), hits mostly inhibitors | 220,000 tested, 2.6% active; active = well fitted inhibition curve with a large enough effect; note: 0% is about no effect; nearly all actives have a fitted effect of over 70% in size
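KDM5BΔAP (200 nM final) in 50 mM HEPES pH 7.5, 0.01% Tween-20 was preincubated 10 min at RT with compound over a concentration range. Substrate mix (H3K4me3 12.5 µM, α-KG 25 µM, Fe²⁺, ascorbate, NAD⁺, FDH) was added, and NADH fluorescence change over 30 min gave dose-response curves.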
* = called active by the depositor; i = inactive. The sample as a whole holds a higher share of hits than the screen did. Potency is the fitted concentration of half-maximal effect.

SMILES	KDM5B inhibitor
O=C(Nc1nc2c(s1)CCCC2)C1CC(=O)N(CC(F)(F)F)C1 (stereo not drawn)	i
CN(C)CCCN(C(=O)c1cccc(C(F)(F)F)c1)c1nc2ccc(F)cc2s1	i
Cc1noc2c(-c3cccnc3NCCN3CCOCC3)cc(-c3ccccc3)nc12	35µM*
Cn1c2c(c(=O)[nH]c1=O)C(c1ccc(C(=O)O)cc1)C1=C(N2)c2ccccc2C1=O (stereo not drawn)	i
O=C(CSCn1nnc2c(=O)[nH]c(Cc3ccc(F)cc3)nc21)Nc1ccc(F)c(Cl)c1	i
Cc1ccc(S(=O)(=O)CC(=O)c2ccc(F)cc2)cc1C	i
COc1cccc(-c2cc3c(=O)n(CCNC(=O)c4cccc5[nH]ccc45)ccn3n2)c1	25µM*
Cc1cc(C)cc(C(=O)N2CCN(c3cc(-c4ccccc4)[nH]n3)CC2)c1	i
O=C1N(c2ccccc2)c2ccccc2C12CCN([S+](=O)([O-])c1ccccc1)C2 (stereo not drawn)	i
Cc1c(C)c(C)c(S(=O)(=O)Nc2cc(Cl)ccc2C(=O)N(C)C)c(C)c1C	i
Oc1ccc(Cl)cc1C=NCc1ccc(F)c(Cl)c1	i
CCc1noc(-c2cccn3c(CNC(=O)Cc4ccc(C)cc4)nnc23)n1	25µM*
O=C(NCCCc1ccncc1)C1CCC(=O)N(Cc2cccc(C(F)(F)F)c2)C1 (stereo not drawn)	i
Cc1oc(-c2ccccc2)nc1C(=O)OCC(=O)NC1(C#N)CCCCC1	i
Cc1ccc(N2CCN(C(=O)CCNS(=O)(=O)c3ccc4[nH]c(=O)ccc4c3)CC2)c(C)c1	i
COc1ccc(-c2ccc3ncc(Nc4cccc(N[S+](C)(=O)[O-])c4)n3n2)cc1OC	i
Cc1ccc(NC(=O)C2CCCC2)cc1C	i
CN(C)c1cccc(-c2cnc(Nc3ccc4c(c3)OCCO4)c3c2CCO3)c1	14µM*
CCCCNC(=O)CNC(=O)c1nn(-c2ccc(OC)cc2)c(=O)c2ccccc12	i
CC1=C[C@@H](CC#N)[C@H](C(C)C)C[C@H]1CC(=O)N1CCN(CCO)CC1	i
Cc1ccccc1[C@H]1C[C@@H](O)[C@@H](O)[C@@H]1NC(=O)C(C)C	i
CCCNC(=O)CSc1nc2ccccc2nc1C	i
COc1ccc(-c2nn(-c3ccccc3)cc2CN(C)CCn2ccnc2C)c(F)c1	i
O=C(CSc1ncnc2scc(-c3ccccc3)c12)Nc1ccc(F)cc1	i
COCc1cnc2c(c1SCc1ccccc1)c(=O)n(C)c(=O)n2C	i
SMILES	KDM5B inhibitor
COc1cccc(CN2Cc3nc(-c4ccc(F)cc4)ccc3OCC2=O)c1	i
O=C1CN(C(=O)c2cnc3ccccn3c2=O)CCN1Cc1ccc(F)cc1	28µM*
O=C(NCCNC(=O)c1cc2ccccc2[nH]1)C(=O)NC1CC1	i
Cn1c(=O)c2c(nc(N3CCN(C(=O)/C=C/c4ccccc4)CC3)n2Cc2ccccc2)n(C)c1=O	i
CCC(NC(=O)c1cccnc1)C12CC3CC(CC(C3)C1)C2 (stereo not drawn)	i
O=C1c2cnc(-c3cc4ccccc4o3)nc2OCCN1c1ccccc1	22µM*
CCN(CC)c1ccc(C(=O)NCc2nnc3cc(-c4nc(C)no4)ccn23)cc1	i
COc1ccc(OC)c(NC(=O)CC2SCCNC2=O)c1 (stereo not drawn)	i
CCOc1ccccc1C(=O)NC(C)c1ccc(-n2ccnc2)cc1 (stereo not drawn)	i
COc1ccc(S(=O)(=O)N2CCc3nc4cc[nH]n4c(=O)c3C2)cc1Cl	25µM*
O=C(Cn1nc2c(cc1=O)CCCCC2)NC1CCCc2c1[nH]c1ccccc21 (stereo not drawn)	28µM*
CC(C)NC(=O)c1ccn[nH]1	i
CN1CCN(C(=O)C2(C)CCCc3cnc(Nc4ccccc4)nc32)CC1 (stereo not drawn)	i
Cc1ccc(-c2cc(N3CCC(CNC(=O)c4n[nH]c5c4CCCC5)CC3)n[nH]2)cc1	i
COC(=O)c1ccc(Oc2ccc(C(=O)OC)cc2)cc1	i
COc1ccc(C(=O)NCc2nnc3ccc(-c4ccc(Cl)cc4)nn23)c(OC)c1	i
CCc1ccc(NC(=S)Nc2ccc(C)c(S(=O)(=O)N(CC)CC)c2)cc1	i
O=C(CN1C(=O)NC(c2ccc(Cl)cc2)C2=C1COC2=O)Nc1cc(F)ccc1F (stereo not drawn)	i
Cc1nc(N2CCCCC2)cc(N2CCN(C(=O)c3ccccc3C(F)(F)F)CC2)n1	i
N#Cc1cc(C(=O)c2cc(F)ccc2O)cn(-c2ccccc2C(=O)O)c1=O	i
O=C(Nc1ccc(F)cc1F)N1CCN(c2ccc(Cl)c(Cl)c2)CC1	i
CC(=O)N1CCCC2(C1)CN(C)c1ccc(C(=O)NC(C)C)cc12 (stereo not drawn)	35µM*
CCc1ccc(C(=O)c2sc(Nc3ccc(OC)cc3)c(C(N)=O)c2N)cc1	i
CCC(C)NC(=O)Cn1ncc2c([nH]c3ccc(C)cc32)c1=O (stereo not drawn)	i
COCCN(CC1CC1)C(=O)c1ccc2nc(-c3ccc(F)cc3)cn2c1	25µM*
SMILES	KDM5B inhibitor
O=c1oc2ccc(Cl)cc2cc1-c1nc(-c2ccccc2)cs1	i
Cc1nn2c(=O)cc(CN3CCN(c4ncccn4)CC3)nc2s1	i
O=C(NCc1ccc(C(F)(F)F)cc1)[C@@H]1Cc2nc[nH]c2CN1Cc1ccc([N+](=O)[O-])cc1	i
CCn1c(=O)c(-c2noc(C(=O)NCc3ccc(C)o3)n2)nn(-c2ccccc2)c1=O	i
COc1cc(OC)cc(C(=O)N2CCc3cn(C)c4cccc(c34)C2)c1	i
CC(C)Oc1ccc(CNC(=O)c2ccc(Cn3ccn4nc5c(c4c3=O)CCCC5)cc2)cc1	25µM*
Cn1cc(CN2C[C@@H](CO)[C@H](NC(=O)C3CCC3)C2)c2ccccc21	i
COc1ccccc1CNC(=O)C1CC(=O)N(c2n[nH]c3ccccc23)C1 (stereo not drawn)	i
COc1cccc(-c2cc3c(=O)n(CCNC(=O)Cc4ccc(F)cc4)ccn3n2)c1	i
COc1cccc(C(=O)N2CC(Oc3ccc(-c4nc(-c5ccccc5)no4)cc3)C2)c1	i
Cc1ccncc1-c1c(C)nn2c1N(C(=O)c1scnc1C)CCC2	i
C/C=C/C=C/C(=O)OCC(=O)c1ccc2c(c1)OCO2	i
COc1nccnc1NC1CCN(C(=O)NC2CCCC2)CC1	28µM*
C/C(=N/Nc1ccccc1)c1ccc(Cl)s1	i
O=C(CCNC(=O)c1ccccc1Cl)Nc1nc2ccc(SC(F)F)cc2s1	i
NCCCN1C(=O)CC[C@H]2CN(C(=O)c3ccc4c(c3)CCC4)CC[C@H]21	i
COc1ccccc1Nc1nc(N2CCOCC2)c2cnn(C)c2n1	i
O=C(NCC1CCCO1)c1cnc2c(c1)N(C(=O)CCc1ccccc1)CCC2 (stereo not drawn)	i
CC1(COc2cccnc2)COc2ccc(C(=O)NCc3cccs3)cc2N1 (stereo not drawn)	35µM*
CC(C)(CC(=O)O)CC(=O)N1C[C@@H]2C[C@H](C1)c1ccc(-c3cccc(C(F)(F)F)c3)c(=O)n1C2	28µM*
Fc1ccc(CN2CC[C@H](c3nc4ccc(C(F)(F)F)cc4[nH]3)C2)cc1F	i
NC(=O)C1CCN(C(=O)Cc2c[nH]c3ccccc23)CC1	i

Bioassay records from PubChem.
